According to PubChem BioAssay (Tox21):
Several values for one entry are separate records, joined by “and”; a condition that tells them apart may be missing. Equal entries are not always repeated. Results filed as inconclusive are left out. Some structures have more than one record in an assay (separate samples or runs), and their calls can disagree. Activity calls are given as the source filed them. Unless noted, the call rests on the fitted dose curve; in most records, active means well fitted curve in the direction sought with a large enough effect in the repeat runs; inconclusive means weak or mixed curves; inactive means no such curve, though single readings can be large; an effect the other way counts as inactive or inconclusive.

Tests used:
[1] = qHTS assay to identify aromatase inhibitors - cell viability counter screen (AID 743084);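 further: cells stimulated with testosterone during compound exposure; nearly all actives have a fitted effect of over 55% in size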; further: potency means the concentration at half of the fitted maximal effect
[2] = molecular target: Aryl hydrocarbon receptor (Homo sapiens) (UniProt P35869); assay: qHTS assay to identify small molecule that activate the aryl hydrocarbon receptor (AhR) signaling pathway (AID 743085); further: nearly all actives have a fitted effect of over 15% in size; further: potency means the concentration at half of the fitted maximal effect;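 on activation: HG2L7.5c1 human HepG2 liver cells with stably integrated DRE-driven firefly reporter; series mostly up to about 70 µM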
Aryl hydrocarbon receptor (Homo sapiens), sequence (P35869 whole entry, looked up): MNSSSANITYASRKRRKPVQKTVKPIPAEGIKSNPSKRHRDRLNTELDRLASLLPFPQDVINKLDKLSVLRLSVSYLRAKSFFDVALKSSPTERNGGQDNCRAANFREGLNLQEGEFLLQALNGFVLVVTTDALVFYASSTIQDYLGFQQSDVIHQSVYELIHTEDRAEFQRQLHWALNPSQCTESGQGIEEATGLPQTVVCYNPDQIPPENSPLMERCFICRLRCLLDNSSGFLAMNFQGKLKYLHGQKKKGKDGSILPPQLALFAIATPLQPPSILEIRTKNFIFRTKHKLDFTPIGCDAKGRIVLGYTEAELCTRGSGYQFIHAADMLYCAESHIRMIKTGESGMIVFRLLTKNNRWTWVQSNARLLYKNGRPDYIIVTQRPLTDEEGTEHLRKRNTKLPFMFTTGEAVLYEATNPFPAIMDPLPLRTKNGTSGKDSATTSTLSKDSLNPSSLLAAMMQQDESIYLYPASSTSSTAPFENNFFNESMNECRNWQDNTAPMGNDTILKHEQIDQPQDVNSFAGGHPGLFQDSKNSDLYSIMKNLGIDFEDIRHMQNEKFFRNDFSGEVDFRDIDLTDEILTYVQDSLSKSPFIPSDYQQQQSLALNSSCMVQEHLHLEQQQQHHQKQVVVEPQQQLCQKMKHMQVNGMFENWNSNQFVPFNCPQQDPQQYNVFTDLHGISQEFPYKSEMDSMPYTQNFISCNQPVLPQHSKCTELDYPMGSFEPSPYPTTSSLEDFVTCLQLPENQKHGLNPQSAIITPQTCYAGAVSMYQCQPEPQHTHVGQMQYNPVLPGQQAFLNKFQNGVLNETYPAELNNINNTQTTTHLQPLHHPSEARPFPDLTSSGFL
Outline: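 Compounds were tested in HepG2 hepatocellular carcinoma cells harbouring a stably integrated luciferase gene under control of 20 DREs. Increased reporter signal after 24 h treatment at 37C was taken as AhR activation.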

[3] = qHTS assay to identify small molecule that activate the aryl hydrocarbon receptor (AhR) signaling pathway - cell viability counter screen (AID 743086); further: nearly all actives have a fitted effect of over 45% in size; further: potency means the concentration at half of the fitted maximal effect
Outline: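 HepG2-AhR-luc (HG2L7.5c1) cells, 4000/well, were preincubated 5 h at 37C, exposed to compound in qHTS format for 24 hr at 37C, then given CellTiter-Fluor for 30 min; viability was read as fluorescence in the reporter wells.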

[4] = molecular target: Peroxisome proliferator-activated receptor gamma (Homo sapiens) (UniProt P37231); assay: qHTS assay to identify small molecule antagonists of the peroxisome proliferator-activated receptor gamma (PPARg) signaling pathway (AID 743191; calls by dose curve; further: nearly all actives have a fitted effect of over 30% in size; further: potency means the concentration at half of the fitted maximal effect)
Peroxisome proliferator-activated receptor gamma (Homo sapiens), sequence (P37231 whole entry, looked up): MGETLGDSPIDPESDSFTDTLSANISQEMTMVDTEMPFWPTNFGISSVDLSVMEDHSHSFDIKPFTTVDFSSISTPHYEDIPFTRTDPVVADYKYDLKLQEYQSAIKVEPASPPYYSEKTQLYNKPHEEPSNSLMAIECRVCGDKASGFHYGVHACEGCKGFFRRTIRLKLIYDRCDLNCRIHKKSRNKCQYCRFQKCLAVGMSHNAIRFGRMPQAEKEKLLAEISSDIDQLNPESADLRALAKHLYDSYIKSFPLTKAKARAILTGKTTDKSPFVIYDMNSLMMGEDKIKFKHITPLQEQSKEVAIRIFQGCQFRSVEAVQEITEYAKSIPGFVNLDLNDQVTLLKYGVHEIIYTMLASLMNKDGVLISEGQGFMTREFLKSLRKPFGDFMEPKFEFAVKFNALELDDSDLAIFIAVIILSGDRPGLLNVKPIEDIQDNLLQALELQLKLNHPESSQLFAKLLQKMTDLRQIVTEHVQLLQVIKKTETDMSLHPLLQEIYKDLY
Outline: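 GeneBLAzer PPARg UAS-bla HEK293H cells carrying a UAS-driven beta-lactamase reporter were plated at 3000 cells/well, preincubated 5 h at 37C, then given compound for 17 h at 37C; LiveBLAzer B/G FRET substrate was read after 1 h at room temperature.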

[5] = qHTS assay for small molecule agonists of the antioxidant response element (ARE) signaling pathway (AID 743202; active means well fitted activation curve with a large enough effect in the signal ratio in the repeat runs, not every such curve was filed as active; the % refers to the signal ratio; further: potency means the concentration at half of the fitted maximal effect)
Outline: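 Read-out: LiveBLAzer B/G FRET substrate fluorescence after 2 h at room temperature, following 16 h compound treatment at 37 C of HepG2 cells carrying an ARE-driven beta-lactamase reporter.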

[6] = qHTS assay for small molecule activators of the heat shock response signaling pathway (AID 743210; active means well fitted activation curve with a large enough effect in the signal ratio in the repeat runs, with a control signal flat, not every such curve was filed as active; the % refers to the signal ratio; further: series mostly up to about 63 µM)
Outline: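 HSE-bla HeLa cells (beta-lactamase reporter under heat shock response elements) were exposed to compounds for 5 h at 37 C, then loaded with LiveBLAzer B/G FRET substrate for 2.5 h at room temperature before fluorescence reading.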

[7] = molecular target: Peroxisome proliferator-activated receptor delta (Homo sapiens) (UniProt Q03181); assay: qHTS assay to identify small molecule agonists of the peroxisome proliferator-activated receptor delta (PPARd) signaling pathway (AID 743212; calls by dose curve)
Peroxisome proliferator-activated receptor delta (Homo sapiens), sequence (Q03181 whole entry, looked up): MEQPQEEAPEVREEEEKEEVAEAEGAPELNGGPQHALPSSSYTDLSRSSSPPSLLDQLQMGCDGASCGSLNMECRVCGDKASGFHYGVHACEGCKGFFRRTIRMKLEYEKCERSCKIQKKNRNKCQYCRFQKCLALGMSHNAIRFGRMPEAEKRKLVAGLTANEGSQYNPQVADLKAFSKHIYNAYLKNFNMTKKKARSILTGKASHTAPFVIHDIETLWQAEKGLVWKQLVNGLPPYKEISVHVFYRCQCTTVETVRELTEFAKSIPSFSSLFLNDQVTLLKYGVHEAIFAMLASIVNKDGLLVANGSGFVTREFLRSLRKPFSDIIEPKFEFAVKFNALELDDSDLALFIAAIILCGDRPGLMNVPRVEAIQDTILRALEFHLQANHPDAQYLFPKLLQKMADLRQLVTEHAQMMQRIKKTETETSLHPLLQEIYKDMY
Outline: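 GeneBLAzer PPARd UAS-bla HEK293H cells (beta-lactamase reporter under UAS control), plated and rested 5 h at 37 C, then exposed to compounds in DMSO at 37 C; LiveBLAzer B/G FRET substrate added, 2 h room temperature, fluorescence read.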

[8] = molecular target: Peroxisome proliferator-activated receptor delta (Homo sapiens) (UniProt Q03181); assay: qHTS assay to identify small molecule antagonists of the peroxisome proliferator-activated receptor delta (PPARd) signaling pathway (AID 743215; active means well fitted inhibition curve with a large enough effect in the signal ratio in the repeat runs, not every such curve was filed as active; the % refers to the signal ratio; further: series mostly up to about 62 µM)
Outline: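 HEK293H UAS-bla, PPARd; agonist L165041 300 nM final with cpd in DMSO; 37 C 17 h; FRET substrate, RT 2 h; fluorescence intensity.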

[9] = molecular target: Bile acid receptor (Homo sapiens) (UniProt Q96RI1); assay: qHTS assay to identify small molecule antagonists of the farnesoid-X-receptor (FXR) signaling pathway (AID 743217; active means well fitted inhibition curve with a large enough effect in the signal ratio in the repeat runs, not every such curve was filed as active; the % refers to the signal ratio)
Bile acid receptor (Homo sapiens), sequence (Q96RI1 whole entry, looked up): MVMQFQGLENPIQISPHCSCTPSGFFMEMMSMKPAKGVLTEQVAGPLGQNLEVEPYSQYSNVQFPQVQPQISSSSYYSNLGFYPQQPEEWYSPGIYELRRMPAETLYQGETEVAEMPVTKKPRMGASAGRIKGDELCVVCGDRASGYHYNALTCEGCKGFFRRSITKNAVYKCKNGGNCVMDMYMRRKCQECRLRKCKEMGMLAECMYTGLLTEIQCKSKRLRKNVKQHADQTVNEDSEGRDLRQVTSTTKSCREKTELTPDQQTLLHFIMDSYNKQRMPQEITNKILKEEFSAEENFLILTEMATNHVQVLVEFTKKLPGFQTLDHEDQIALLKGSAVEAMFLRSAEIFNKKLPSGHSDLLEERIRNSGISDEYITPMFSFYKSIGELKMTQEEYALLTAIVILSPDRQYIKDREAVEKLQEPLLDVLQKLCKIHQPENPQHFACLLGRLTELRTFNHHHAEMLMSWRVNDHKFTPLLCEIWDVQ
Outline: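 GeneBLAzer FXR-UAS-bla HEK 293T, CDCA-stimulated (50 uM final). Compound treatment 16 h, 37 °C. Detection: beta-lactamase cleavage of B/G FRET substrate, fluorescence.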

[10] = molecular target: Vitamin D3 receptor (Homo sapiens) (UniProt P11473); assay: qHTS assay to identify small molecule agonists of the vitamin D receptor (VDR) signaling pathway (AID 743222; calls by dose curve)
Vitamin D3 receptor (Homo sapiens), sequence (P11473 whole entry, looked up): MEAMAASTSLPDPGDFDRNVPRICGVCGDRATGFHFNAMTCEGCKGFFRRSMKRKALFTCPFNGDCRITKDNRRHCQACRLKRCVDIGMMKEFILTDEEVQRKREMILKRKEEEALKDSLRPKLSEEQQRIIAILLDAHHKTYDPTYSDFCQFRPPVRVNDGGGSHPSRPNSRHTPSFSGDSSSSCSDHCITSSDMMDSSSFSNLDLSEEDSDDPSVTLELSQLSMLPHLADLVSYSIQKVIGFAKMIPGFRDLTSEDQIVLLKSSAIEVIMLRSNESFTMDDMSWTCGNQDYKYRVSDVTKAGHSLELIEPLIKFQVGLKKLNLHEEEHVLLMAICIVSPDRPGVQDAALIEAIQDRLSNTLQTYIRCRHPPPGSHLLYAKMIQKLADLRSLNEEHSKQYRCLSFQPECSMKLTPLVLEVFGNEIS
Outline: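 In VDR-bla cells, compound-induced beta-lactamase expression is quantified by FRET substrate fluorescence. Treatment lasts 16 h at 37C; substrate develops 2 h at room temperature.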

[11] = qHTS assay for small molecule activators of the heat shock response signaling pathway - cell viability counter screen (AID 743209); further: nearly all actives have a fitted effect of over 50% in size
Outline: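 Readout: CellTiter-Glo luminescence, 30 min at room temperature. System: HSE-bla HeLa cells, 1500/well, plated overnight. Treatment: compounds in DMSO, 5 h at 37 C.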

[12] = qHTS assay to identify small molecule agonists of the peroxisome proliferator-activated receptor delta (PPARd) signaling pathway - cell viability counter screen (AID 743211); further: nearly all actives have a fitted effect of over 55% in size; further: potency means the concentration at half of the fitted maximal effect
Outline: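 Counter screen for cytotoxicity run in parallel with the PPARd reporter screen. Beta-lactamase reporter HEK293H cells exposed to compounds 17 h; ATP-based CellTiter-Glo luminescence quantified viability.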

[13] = qHTS assay to identify small molecule antagonists of the peroxisome proliferator-activated receptor delta (PPARd) signaling pathway - cell viability counter screen (AID 743213); further: nearly all actives have a fitted effect of over 50% in size
Outline: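 Agonist-stimulated (L165041, 300 nM final) HEK293H PPARd UAS-bla cells are exposed to compounds for 17 h at 37 C, and ATP-based luminescence (CellTiter-Glo) from the same wells reports cytotoxicity.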

[14] = qHTS assay to identify small molecule agonists of the farnesoid-X-receptor (FXR) signaling pathway - cell viability counter screen (AID 743218); further: nearly all actives have a fitted effect of over 45% in size; further: potency means the concentration at half of the fitted maximal effect
Outline: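 Parallel cytotoxicity test: compound-treated (16 h, 37 C) HEK 293T FXR-bla reporter cells were lysed with CellTiter-Glo and luminescence recorded.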

[15] = qHTS assay to identify small molecule antagonists of the farnesoid-X-receptor (FXR) signaling pathway - cell viability counter screen (AID 743221; active means well fitted cell-killing curve with a large enough effect in the repeat runs, not every such curve was filed as active; further: nearly all actives have a fitted effect of over 50% in size)
Outline: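 Multiplexed counter screen: viability of FXR-bla HEK 293T cells under agonist stimulation by chenodeoxycholic acid (50 uM, final) and test compound for 16 h at 37 C, measured by CellTiter-Glo luminescence in the reporter wells.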

[16] = molecular target: Vitamin D3 receptor (Homo sapiens) (UniProt P11473); assay: qHTS assay to identify small molecule antagonists of the vitamin D receptor (VDR) signaling pathway (AID 743223; active means well fitted inhibition curve with a large enough effect in the signal ratio in the repeat runs, not every such curve was filed as active; the % refers to the signal ratio)
Outline: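 Cells carrying a VDR-driven beta-lactamase reporter (VDR-bla) were co-treated with compound and 3 nM final 1alpha,25-dihydroxyvitamin D3 for 16 h at 37C; reporter activity was measured as FRET substrate fluorescence after 2 h at room temperature.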

[17] = qHTS assay to identify small molecule antagonists of the peroxisome proliferator-activated receptor gamma (PPARg) signaling pathway - cell viability counter screen (AID 743194); settings: Potency: co-treated with 50 nM rosiglitazone; further: nearly all actives have a fitted effect of over 55% in size; further: potency means the concentration at half of the fitted maximal effect
Outline: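 PPARg-UAS-bla HEK293H cells were plated, rested 5 h at 37 C, then treated with compounds plus rosiglitazone (50 nM final) for 17 h at 37 C; viability was then read by CellTiter-Glo luminescence after 30 min at room temperature.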

[18] = qHTS assay for small molecule agonists of the antioxidant response element (ARE) signaling pathway - cell viability counter screen (AID 743203; calls by dose curve; further: nearly all actives have a fitted effect of over 55% in size; further: potency means the concentration at half of the fitted maximal effect)
Outline: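 Following 16 hrs of compound treatment at 37C, HepG2 cells with an ARE-controlled beta-lactamase gene were lysed with CellTiter-Glo. Luminescence was read after 30 min at room temperature.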

[19] = molecular target: Bile acid receptor (Homo sapiens) (UniProt Q96RI1); assay: qHTS assay to identify small molecule agonists of the farnesoid-X-receptor (FXR) signaling pathway (AID 743220; active means well fitted activation curve with a large enough effect in the signal ratio in the repeat runs, not every such curve was filed as active; the % refers to the signal ratio)
Outline: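 Beta-lactamase reporter under UAS control in GeneBLAzer FXR HEK 293T cells (5000/well) measured with LiveBLAzer FRET substrate after 2 h at room temperature. Compound exposure lasted 16 h at 37C.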

Measured: Potency

O=S1(=O)OC(c2cc(Br)c(O)c(Br)c2)(c2cc(Br)c(O)c(Br)c2)c2ccccc21
inactive: [2] | [4] | [5] | [6] | [7] | [8] | [9] | [10]
active: [1] 25 µM | [3] 28.1 µM

CC1(C)CCC(Cc2ccc(Cl)cc2)C1(O)Cn1cncn1 (centres undefined)
inactive: [1] | [2] | [3] | [11] | [6] | [12] | [7] | [13] | [8] | [9] | [14] | [15] | [10] | [16]
active: [4] 49 µM

C(=NC1CCCCC1)=NC1CCCCC1
inactive and 21.9 µM (active): [12]
inactive: [1] | [2] | [3] | [11] | [6] | [7] | [15] | [10] | [16]
active: [17] 4.93 µM and 3.47 µM | [18] 3.08 µM and 3.06 µM | [14] 11 µM

CC(C)(CCl)C(=O)Cl
inactive: [1] | [2] | [3] | [4] | [5] | [18] | [11] | [12] | [7] | [8] | [14] | [15] | [16]

CN1C(=O)C(O)N=C(c2ccccc2)c2cc(Cl)ccc21 (centres undefined)
inactive: [1] | [2] | [3] | [17] | [18] | [11] | [12] | [7] | [14] | [15]

O=C(O)CC(Cl)C(=O)O (centres undefined)
active: [5] 2.76 µM
inactive: [1] | [2] | [3] | [17] | [11] | [6] | [12] | [7] | [8] | [9] | [14] | [19] | [15]

CC(C)N(CCC(C(N)=O)(c1ccccc1)c1ccccn1)C(C)C (centres undefined)
inactive: [1] | [2] | [3] | [17] | [18] | [11] | [6] | [12] | [7] | [8] | [14] | [15] | [10] | [16]

CO/C=C(/C(=O)OC)c1ccccc1COc1cccc(C(F)(F)F)n1
active: [1] 61.1 µM | [4] 4.36 µM
inactive: [2] | [3] | [11] | [6] | [13] | [14] | [19] | [10]

C=COC(C)=O
inactive: [1] | [2] | [3] | [4] | [5] | [18] | [11] | [6] | [12] | [13] | [14] | [15] | [10]

CC(=O)CCC(C)=O
inactive: [1] | [2] | [3] | [17] | [5] | [18] | [6] | [12] | [7] | [13] | [14] | [10] | [16]

CC1(C)[C@H](C=C(Cl)Cl)[C@@H]1C(=O)O[C@@H](C#N)c1cccc(Oc2ccccc2)c1
inactive: [1] | [2] | [3] | [17] | [18] | [11] | [12] | [13] | [14] | [15] | [10] | [16]

CCOP(=S)(OCC)Oc1cc(Cl)c(Br)cc1Cl
inactive: [1] | [3] | [4] | [18] | [11] | [6] | [7] | [14] | [15] | [10] | [16]
active: [2] 9.69 µM

C=CCN1CC[C@]23c4c5ccc(O)c4O[C@H]2C(=O)CC[C@@]3(O)[C@H]1C5
inactive: [1] | [2] | [3] | [5] | [18] | [11] | [6] | [12] | [13] | [9] | [14] | [15] | [10]

COP(=O)(OC)O/C(=C/Cl)c1cc(Cl)c(Cl)cc1Cl
inactive: [1] | [2] | [3] | [18] | [11] | [6] | [7] | [13] | [9] | [14] | [19] | [15]
active: [5] 5.75 µM

c1ccc(CN2CCNCC2)cc1
inactive: [1] | [2] | [3] | [5] | [18] | [11] | [12] | [7] | [13] | [8] | [14] | [15] | [10] | [16]

C[N+](C)(C)CCCl
inactive: [1] | [2] | [3] | [17] | [18] | [11] | [6] | [12] | [7] | [13] | [8] | [14] | [15] | [16]

O=C(NC(=O)c1c(F)cccc1F)Nc1cc(Cl)c(Oc2ncc(C(F)(F)F)cc2Cl)c(Cl)c1
inactive: [1] | [2] | [3] | [17] | [11] | [13] | [8]
active: [14] 37.3 µM

C=CC(=O)OC
inactive: [1] | [2] | [3] | [5] | [18] | [11] | [6] | [12] | [13] | [9] | [14] | [15] | [10]
